From PubChem BioAssay AID956 (National Center for Advancing Translational Sciences (NCATS), 2007)
The list shows a part of the results. Entries that show only a call come without a potency. Records with an inconclusive call do not appear. Calls of active or inactive are those of the source. Calls come from the whole dose curve.

Target: Amyloid-beta precursor protein (Homo sapiens) (UniProt P05067)
Experiment: Beta amyloid ThS binding assay
Conditions: Abeta1-42 fibrillization, thioflavin S fluorescence, overnight 37 C
Procedure: NIH Molecular Libraries Screening Centers Network [MLSCN] NIH Chemical Genomics Center [NCGC] MLSCN Grant: 1 X01 MH079825-01 Assay Provider: Jeffrey A. Kuret, Ohio State University NCGC Assay Overview: Alzheimer disease is characterized by the accumulation of proteinacious aggregates comprised of tau and beta-amyloid. The protein components of each lesion can be induced to form filaments under experimentally tractable times when incubated in vitro with anionic inducers such as alkyl sulfate detergents or fatty acids. […] Here we describe the in vitro fibrillization of beta-amyloid 1-42 (Abeta1-42). Abeta1-42 proteins were induced to form filaments by incubation overnight at 37 C in the presence of arachidonic acid. […] Small molecules capable of ThS displacement or antagonizing fibrillization result in a decrease in ThS fluorescence, allowing determination of binding affinities for molecules screened.
NCGC Assay Protocol Summary Human Beta amyloid peptide 1-42 (American Peptide Co., Sunnyvale, CA) was resuspended in hexafluoroisopropanol (by vortexing in a glass vial) to a final concentration of 1 mM. […] Fluorescence (ex = 440 nm; em = 485 nm) was measured after brief shaking (10 s) in a FlexStation plate reader (Molecular Devices, Sunnyvale, CA) operated at sensitivity 10, automatic PMT. […]

Chain of Amyloid-beta precursor protein (Homo sapiens) (P05067 whole entry, looked up): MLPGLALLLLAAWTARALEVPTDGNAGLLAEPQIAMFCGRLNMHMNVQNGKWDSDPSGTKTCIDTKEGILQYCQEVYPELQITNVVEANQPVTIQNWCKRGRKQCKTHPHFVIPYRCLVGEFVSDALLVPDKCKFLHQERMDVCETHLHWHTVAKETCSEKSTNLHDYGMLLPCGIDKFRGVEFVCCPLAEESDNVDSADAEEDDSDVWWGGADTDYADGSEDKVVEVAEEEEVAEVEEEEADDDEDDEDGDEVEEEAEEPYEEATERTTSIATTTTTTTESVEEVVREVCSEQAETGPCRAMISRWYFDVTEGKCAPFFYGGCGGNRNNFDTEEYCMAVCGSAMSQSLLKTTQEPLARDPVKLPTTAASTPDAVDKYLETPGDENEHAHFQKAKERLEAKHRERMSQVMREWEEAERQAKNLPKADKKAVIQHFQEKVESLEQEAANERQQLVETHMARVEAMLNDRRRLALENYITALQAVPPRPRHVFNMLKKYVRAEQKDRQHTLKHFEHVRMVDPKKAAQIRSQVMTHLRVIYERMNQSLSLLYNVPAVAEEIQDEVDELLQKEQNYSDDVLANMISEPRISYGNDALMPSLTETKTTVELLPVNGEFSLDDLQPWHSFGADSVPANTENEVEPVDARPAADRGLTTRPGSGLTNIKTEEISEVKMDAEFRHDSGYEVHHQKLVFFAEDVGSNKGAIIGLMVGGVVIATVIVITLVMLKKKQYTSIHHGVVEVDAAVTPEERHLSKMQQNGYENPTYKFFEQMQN

| SMILES | outcome | Potency |
| --- | --- | --- |
| O=C(CCCCn1c(=O)[nH]c2ccccc2c1=O)NCc1ccc2c(c1)OCO2 | inactive | – |
| Oc1ccc(O)c2c(O)cccc12 | – | 4.52 µM (active) |
